{
  "source": "ChEMBL document CHEMBL3988442",
  "about": "“University of Dundee, Small-Polar-MMV Screening Library” (2021)",
  "note": "Among all 48,000 compounds or so, about 13,000 (27%) showed an effect of 50% or more. The list shows a part of the results.",
  "data": [
    {"test_system": "Wolbachia pipientis", "experiment": "Anti-Wolbachia Cell-Based Screen", "assay_type": "functional", "design": "scale not given: in the data most compounds retested in dose-response had high values", "settings": "5 µM", "units": {"Percent Effect": "%"}, "values": [
      {"smiles": "Cc1ccsc1CNC(=O)Nc1ccn(CCN2CCOCC2)n1", "Percent Effect": -52.79},
      {"smiles": "Cc1cccc(CN2CCC3(CCC(CC(=O)N(C)C)CC3)CC2)n1.O=C(O)C(F)(F)F", "Percent Effect": -48.49},
      {"smiles": "CCCc1nnc(N2CCN(c3ccccc3OCC)CC2)o1", "Percent Effect": 99.15},
      {"smiles": "COc1ccc(CN2CC[C@H]3[C@H]2CC(=O)N3Cc2cccc(C)n2)cc1.O=C(O)C(F)(F)F.O=C(O)C(F)(F)F", "Percent Effect": 96.36},
      {"smiles": "COc1ccc2c(c1)CCCN2C(=O)NC1CCCCNC1=O", "note": "(configuration not stated)", "Percent Effect": -4.83},
      {"smiles": "CC(=O)N1CC2(CCN(C(=O)N(C)C)CC2)c2cc(C)ccc21", "Percent Effect": 1.573},
      {"smiles": "O=C(CCc1ncc(-c2ccc(F)cc2)o1)NCCN1CCOCC1", "Percent Effect": 3.155},
      {"smiles": "O=C(Cc1cccs1)N1CCC(O)(CN2CCc3ccccc3C2)C1", "note": "(configuration not stated)", "Percent Effect": 105.2},
      {"smiles": "O=C(NS(=O)(=O)c1ccc(C2CCCCC2)cc1)C1COCCO1", "note": "(configuration not stated)", "Percent Effect": -16.34},
      {"smiles": "CC(=O)NCC1CN(c2ccc3c(Cl)ccnc3c2F)CCO1", "note": "(configuration not stated)", "Percent Effect": -19.58},
      {"smiles": "CNC(=O)COC1COC2(CCN(c3cnccn3)CC2)C1.O=C(O)C(F)(F)F", "note": "(configuration not stated)", "Percent Effect": 11.18},
      {"smiles": "N#Cc1cnc(N2Cc3cnn(Cc4ccc(F)cc4)c3C2)nc1N", "Percent Effect": -0.8846},
      {"smiles": "Cn1cc(CNC2CC3(CCN(CC4CC4)CC3)c3ccccc32)cn1.O=C(O)C(F)(F)F.O=C(O)C(F)(F)F.O=C(O)C(F)(F)F", "note": "(configuration not stated)", "Percent Effect": -14.88},
      {"smiles": "O=S(=O)(NCCn1ccc(-c2ccccn2)n1)C1CC1", "Percent Effect": -6.765},
      {"smiles": "Cc1ccc(CN2C(=O)CC[C@]23CC[C@@H](NC2CCOC2)CC3)cc1.O=C(O)C(F)(F)F", "note": "(some centres not stated)", "Percent Effect": -29.75},
      {"smiles": "CC(C)c1n[nH]c(C2CN(C(=O)c3csnn3)CCO2)n1", "note": "(configuration not stated)", "Percent Effect": 4.906},
      {"smiles": "O=C(Nc1ccc(F)cc1)C1CNCCN1C(=O)CCO", "note": "(configuration not stated)", "Percent Effect": -8.613},
      {"smiles": "Cc1cc(NC(=O)CNc2ccc(Br)cc2F)on1", "Percent Effect": -13.69},
      {"smiles": "CC(C)=CCN1CC2(CCN(Cc3c(F)cccc3F)CC2)CC1=O", "Percent Effect": -3.567},
      {"smiles": "CCn1ccc2ccc(CN3CCCC3c3nc(C(C)C)no3)cc21", "note": "(configuration not stated)", "Percent Effect": -10.44},
      {"smiles": "CC(O)CN1CCN(C(=O)c2ccc(Br)o2)CC1", "note": "(configuration not stated)", "Percent Effect": -12.79},
      {"smiles": "CCc1oc(C(=O)N(C)Cc2ccncc2)cc1CN(CC)CC", "Percent Effect": 110.2},
      {"smiles": "Cc1ccc(N2CCCC(c3[nH]ncc3-c3ccccc3)C2)nn1", "note": "(configuration not stated)", "Percent Effect": 25.67},
      {"smiles": "CC(=O)N1CCCC(Cc2cncc(Br)c2)CC1", "note": "(configuration not stated)", "Percent Effect": -3.498},
      {"smiles": "CCC(CNC(=O)Nc1cnn(CC)c1)N1CCCC1", "note": "(configuration not stated)", "Percent Effect": -8.538},
      {"smiles": "CC(C)(C)n1cc(C(=O)N2CCN(Cc3ccsc3)CC2)cn1", "Percent Effect": 2.604},
      {"smiles": "CCNC(=O)C1CCCN(C(=O)Nc2ccc3c(c2)CCCN3C)C1", "note": "(configuration not stated)", "Percent Effect": -0.07324},
      {"smiles": "CC(NC(=O)c1cccc(CN2CCN(C)CC2)c1)c1ccccn1", "note": "(configuration not stated)", "Percent Effect": -0.367},
      {"smiles": "CCOc1ncccc1C(=O)N(C)Cc1ncc(C)c(OC)c1C", "Percent Effect": -9.581},
      {"smiles": "Cc1nn(C)c(C)c1CC(=O)N1CCCC(n2cccn2)C1", "note": "(configuration not stated)", "Percent Effect": -0.59},
      {"smiles": "CS(=O)(=O)N1CCCc2sc(C(=O)NC3CC3)nc21", "Percent Effect": -1.89},
      {"smiles": "CS(=O)(=O)N1CCC2(CC1)CC(NCc1ccccn1)c1ccccc12", "note": "(configuration not stated)", "Percent Effect": 90.85},
      {"smiles": "CCC(C)NS(=O)(=O)Cc1cccc(NC(=O)c2cc[nH]c2C)c1", "note": "(configuration not stated)", "Percent Effect": 3.733},
      {"smiles": "COc1nccnc1-c1cccc(-c2ccn(CC3COCCO3)n2)c1", "note": "(configuration not stated)", "Percent Effect": -15.38},
      {"smiles": "CC(=O)N1CC[C@H](c2nnc(Cc3c[nH]c4ccccc34)o2)C1", "Percent Effect": -6.086},
      {"smiles": "Fc1ccc(CNCC2Cn3nncc3CO2)cc1.O=C(O)C(F)(F)F", "note": "(configuration not stated)", "Percent Effect": 10.26},
      {"smiles": "CCc1n[nH]c(C2CN(Cc3nc(C4CC4)no3)CCO2)n1", "note": "(configuration not stated)", "Percent Effect": 14.51},
      {"smiles": "Cc1nc(C)n(Cc2cccc(NC3CCN(C)C3=O)c2)n1", "note": "(configuration not stated)", "Percent Effect": -8.315},
      {"smiles": "CCN1CC2(CCCCN2C(=O)c2ccn(C)n2)CC1=O", "note": "(configuration not stated)", "Percent Effect": -5.146},
      {"smiles": "COc1cccc(CCC(=O)N2CCCCC2Cn2cccn2)c1", "note": "(configuration not stated)", "Percent Effect": -6.08},
      {"smiles": "Cc1nc([C@@H]2C[C@@H]3CCN(C(=O)c4ccnnc4)C[C@H]3O2)sc1C", "Percent Effect": 3.729},
      {"smiles": "C=Cn1cc(CN2CCN(CC3(c4ccccc4)CC3)CC2)c(C)n1", "Percent Effect": 101.3},
      {"smiles": "O=C(CCc1ccccn1)N1CCCN(C(=O)CC2CCCC2)CC1", "Percent Effect": 129.1},
      {"smiles": "COc1ccc(C2(NCc3c(C)nc4c(C)cccn34)CCCC2)cc1.O=C(O)CC(O)(CC(=O)O)C(=O)O", "Percent Effect": 147.1},
      {"smiles": "c1coc(-c2nc(CNC3CCCNC3)no2)c1", "note": "(configuration not stated)", "Percent Effect": 116.1},
      {"smiles": "O=C(NCc1ccco1)[C@H]1C[C@@H]2CCN(c3ccncn3)C[C@@H]2O1.O=C(O)C(F)(F)F", "Percent Effect": 48.28},
      {"smiles": "CO[C@@H]1CO[C@@]2(CCCN(C(=O)C3CC=CC3)C2)C1", "Percent Effect": 95.67},
      {"smiles": "Cc1cnn(CC(=O)NC2CCCc3cc(OC(F)F)ccc32)c1", "note": "(configuration not stated)", "Percent Effect": -5.352},
      {"smiles": "CCS(=O)(=O)N1Cc2nccn2CC(CN2CCCC2)C1", "note": "(configuration not stated)", "Percent Effect": -0.1339},
      {"smiles": "Cc1ccc(C)c(CS(=O)(=O)CC(=O)NCCCOC(C)C)c1", "Percent Effect": 103.7},
      {"smiles": "CC(C)N1CCc2onc(Cn3cccn3)c2C1", "Percent Effect": -7.292},
      {"smiles": "CC(NC(=O)CCCc1nc(C(C)(C)C)no1)c1nnc2n1CCC2", "note": "(configuration not stated)", "Percent Effect": 7.07}
    ]}
  ]
}
